# Measurements: PubChem BioAssay (NCATS)
# Inconclusive results are not listed. The source made the active and inactive calls. Unless noted, calls follow the shape of the dose curve; as a rule, active = well fitted inhibition curve with a large enough effect; inconclusive = small, poorly fitted or top-dose-only effect; inactive = flat fitted curve, though single readings scatter.
# What was measured:
# [1] = qHTS drug screen for cell cycle checkpoint inhibitors in PARPi-resistant BRCA-mutant ovarian cancer cell lines. (AID 1963452; calls by dose curve; also: potency is read from the fitted curve at half-maximal effect); details: PEO1/OlaR viability, CellTiter-Glo luminescence, 96 h; for Z-AUC: stronger effect = lower value
# Outline: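 PEO1, PEO4 and PEO1/OlaR ovarian cancer cells, 600 per well, exposed 96 h at 37C to a dilution series. Viability read by CellTiter-Glo luminescence, normalized to DMSO and empty wells; activity summarized as Z-AUC.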
# [2] = qHTS for identification of novel therapeutic agents for treatment of microphthalmiaassociated transcription factor (MiT) renal cell carcinoma (RCC) (AID 1963991); details: CellTiter-Glo, 48 h, stronger effect = lower value;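 also: curves scaled with 100% = DMSO viability and 0% = empty wells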
# Outline: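 UOK109/UOK124/UOK145 (TFE3 fusions, three partners); 500 cells/well; MIPE v4.0, 1912 cpds, 11 conc.; 48 h, 37 C; CellTiter-Glo, 15 min RT; lum. Norm.: DMSO 100%, empty 0%.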
# [3] = qHTS profiling for inhibitors of Plasmodium falciparum proliferation (AID 504749); also: nearly all actives have a fitted effect of over 60% in size; also: potency is read from the fitted curve at half-maximal effect;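 as to activity, negative = inhibition: 0% = DMSO vehicle and full inhibition = artemisinin control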; details: P. falciparum in erythrocytes, SYBR Green DNA, 72 h
# Outline: (§1)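 Three-day growth assay of blood-stage parasites in erythrocytes (0.3% parasitemia, 2.5% hematocrit) at 37 C, 5% CO2, quantified by SYBR Green DNA staining after overnight detergent lysis.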
# 3D7 = experiment: as above; details: P. falciparum in erythrocytes, SYBR Green DNA, 72 h; series mostly up to 28.7 µM
# Outline: as §1
# 7G8 = experiment: as above; details: P. falciparum in erythrocytes, SYBR Green DNA, 72 h; series mostly up to 28.7 µM
# Outline: as §1
# AA1029 = experiment: as above; details: P. falciparum in erythrocytes, SYBR Green DNA, 72 h; series mostly up to 28.7 µM
# Outline: as §1
# ATS189 = experiment: as above; details: P. falciparum in erythrocytes, SYBR Green DNA, 72 h; series mostly up to 28.7 µM
# Outline: as §1
# ATS95 = experiment: as above; details: P. falciparum in erythrocytes, SYBR Green DNA, 72 h; series mostly up to 28.7 µM
# Outline: as §1
# C2A = experiment: as above; details: P. falciparum in erythrocytes, SYBR Green DNA, 72 h; series mostly up to 28.7 µM
# Outline: as §1
# AS120 = experiment: as above; details: P. falciparum in erythrocytes, SYBR Green DNA, 72 h; series mostly up to 28.7 µM
# Outline: as §1
# [4] = measured here: PEO1 parental Z-AUC
# [5] = TFE3-RCC UOK109 viability, measured here: UOK109 Z-AUC
# [6] = TFE3-RCC viability, measured here: UOK124 Z-AUC
# [7] = TFE3-RCC viability, measured here: UOK145 Z-AUC
# [8] = at 28.7 µM (top of the series), parasite line A
# [9] = at 28.7 µM (top of the series), parasite line B
smiles,measurement,setting,value
CC(C)(C)OC(=O)CN(Cc1ccc(Cl)cc1)Cc1ccc([N+](=O)[O-])s1,Z-AUC,[1],0.709 (inactive)
same,Z-AUC,[1]; [4],0.527
same,Z-AUC,[1]; measured here: PEO4 Z-AUC,0.345
same,z-score,[2]; [5],0.406
same,z-score,[2]; [6],0.354
same,z-score,[2]; [7],0.158
O=c1ncn2nc(Sc3ccc(F)cc3F)ccc2c1-c1c(Cl)cccc1Cl,Z-AUC,[1],-0.105 (inactive)
same,Z-AUC,[1]; [4],0.606
same,Z-AUC,[1]; measured here: PEO4 Z-AUC,0.747
same,z-score,[2]; [5],0.124
same,z-score,[2]; [6],1.12
same,z-score,[2]; [7],1.1
CO[C@@H]1[C@H](N(C)C(=O)c2ccccc2)C[C@H]2O[C@]1(C)n1c3ccccc3c3c4c(c5c6ccccc6n2c5c31)C(=O)NC4,Potency,[1],1.55 µM (active)
same,Z-AUC,[1]; [4],-1.27
same,Z-AUC,[1]; measured here: PEO4 Z-AUC,-1.21
CC(C)(C)NCC(O)c1ccc(O)c(CO)c1 (configuration not stated),Z-AUC,[1],0.197 (inactive)
same,Z-AUC,[1]; [4],0.915
same,Z-AUC,[1]; measured here: PEO4 Z-AUC,0.881
same,z-score,[2]; [5],0.712
same,z-score,[2]; [6],0.591
same,z-score,[2]; [7],2.94
COc1ccccc1-c1cccc(-c2c(O)c3cc(C#N)c(Cl)cc3[nH]c2=O)c1,Z-AUC,[1],0.395 (inactive)
same,Z-AUC,[1]; [4],0.311
same,Z-AUC,[1]; measured here: PEO4 Z-AUC,0.381
same,z-score,[2]; [5],1.05
same,z-score,[2]; [6],-0.0424
same,z-score,[2]; [7],0.756
CC(C)OC(=O)C1=CN(C(=O)c2ccc(F)c(F)c2)CC(C)(C)c2c1[nH]c1ccccc21,Z-AUC,[1],-0.655 (inactive)
same,Z-AUC,[1]; [4],1.12
same,Z-AUC,[1]; measured here: PEO4 Z-AUC,0.385
same,z-score,[2]; [5],0.178
same,z-score,[2]; [6],0.0335
same,z-score,[2]; [7],-0.0962
CC(c1cc2ccccc2s1)N(O)C(N)=O (configuration not stated),Z-AUC,[1],-0.588 (inactive)
same,Z-AUC,[1]; [4],-0.0331
same,Z-AUC,[1]; measured here: PEO4 Z-AUC,-0.638
same,z-score,[2]; [5],0.403
same,z-score,[2]; [6],0.701
same,z-score,[2]; [7],0.104
same,"activity, negative = inhibition",[3]; [8],3.01% (inactive)
same,"activity, negative = inhibition",[3]; [9],-4.79% (inactive)
same,Potency,3D7,inactive
same,Potency,7G8,inactive
same,Potency,AA1029,inactive
same,Potency,ATS189,inactive
same,Potency,ATS95,inactive
same,Potency,C2A,inactive
Oc1ccc(C2CNCCc3c2cc(O)c(O)c3Cl)cc1 (configuration not stated),Z-AUC,[1],1.23 (inactive)
same,Z-AUC,[1]; [4],1.1
same,Z-AUC,[1]; measured here: PEO4 Z-AUC,1
same,z-score,[2]; [5],0.257
same,z-score,[2]; [6],0.218
same,z-score,[2]; [7],0.231
same,Potency,3D7,inactive
same,Potency,AA1029,inactive
same,Potency,AS120,inactive
same,Potency,ATS189,inactive
same,Potency,ATS95,inactive
same,Potency,C2A,inactive
CNC(=O)c1ccc(C)c(-n2c(C)cc(OCc3ccc(F)cc3F)c(Br)c2=O)c1,Z-AUC,[1],-0.231 (inactive)
same,Z-AUC,[1]; [4],-0.585
same,Z-AUC,[1]; measured here: PEO4 Z-AUC,-0.46
same,z-score,[2]; [5],0.451
same,z-score,[2]; [6],1.43
same,z-score,[2]; [7],0.519
CC(C)(Sc1ccc(CCN(CCCCC2CCCCC2)C(=O)NC2CCCCC2)cc1)C(=O)O,Z-AUC,[1],1.3 (inactive)
same,Z-AUC,[1]; [4],1.26
same,Z-AUC,[1]; measured here: PEO4 Z-AUC,1.25
same,z-score,[2]; [5],0.806
same,z-score,[2]; [6],0.0749
same,z-score,[2]; [7],0.555
N#Cc1ccc(C(c2ccc(C#N)cc2)n2cncn2)cc1,Z-AUC,[1],1.61 (inactive)
same,Z-AUC,[1]; [4],1.56
same,Z-AUC,[1]; measured here: PEO4 Z-AUC,1.79
same,"activity, negative = inhibition","[3]; at 12.8 µM (top of the series), parasite line A",0.0131% (inactive)
same,"activity, negative = inhibition","[3]; at 12.8 µM (top of the series), parasite line B",3.12% (inactive)
same,Potency,3D7,inactive
same,Potency,7G8,inactive
same,Potency,AA1029,inactive
same,Potency,AS120,inactive
same,Potency,ATS189,inactive
same,Potency,ATS95,inactive
same,Potency,C2A,inactive
NC(=O)c1ccc(I)c([N+](=O)[O-])c1,Z-AUC,[1],1.56 (inactive)
same,Z-AUC,[1]; [4],1.77
same,Z-AUC,[1]; measured here: PEO4 Z-AUC,1.61
same,z-score,[2]; [5],0.172
same,z-score,[2]; [6],0.616
same,z-score,[2]; [7],-0.107
Cc1cc(SCc2sc(-c3ccc(C(F)(F)F)cc3)nc2C)ccc1OCC(=O)O,Z-AUC,[1],1.25 (inactive)
same,Z-AUC,[1]; [4],0.45
same,Z-AUC,[1]; measured here: PEO4 Z-AUC,0.535
same,z-score,[2]; [5],0.936
same,z-score,[2]; [6],0.482
same,z-score,[2]; [7],0.629
NC(=O)C1CCCc2c1[nH]c1ccc(Cl)cc21 (configuration not stated),Z-AUC,[1],-0.722 (inactive)
same,Z-AUC,[1]; [4],0.489
same,Z-AUC,[1]; measured here: PEO4 Z-AUC,-0.557
same,z-score,[2]; [5],0.0433
same,z-score,[2]; [6],0.823
same,z-score,[2]; [7],0.151
CC(C[N+](C)(C)C)OC(N)=O (configuration not stated),Z-AUC,[1],1.18 (inactive)
same,Z-AUC,[1]; [4],1.37
same,Z-AUC,[1]; measured here: PEO4 Z-AUC,1.64
same,z-score,[2]; [5],0.592
same,z-score,[2]; [6],0.666
same,z-score,[2]; [7],0.688
same,"activity, negative = inhibition",[3]; [8],8.36% (inactive)
same,"activity, negative = inhibition",[3]; [9],9.26% (inactive)
same,Potency,3D7,inactive
same,Potency,7G8,inactive
same,Potency,AA1029,inactive
same,Potency,AS120,inactive
same,Potency,ATS189,inactive
same,Potency,ATS95,inactive
same,Potency,C2A,inactive
CS(=O)(=O)Oc1ccc2c(NC(N)=O)c(C(=O)c3ccc(Cl)cc3Cl)oc2c1,Z-AUC,[1],1.2 (inactive)
same,Z-AUC,[1]; [4],1.13
same,Z-AUC,[1]; measured here: PEO4 Z-AUC,1.11
CC[C@@H](C)[C@H](NC(=O)[C@H](CC1CCCCC1)NC(=O)c1ccno1)C(=O)N1CCC2(CCc3ccccc32)CC1,Z-AUC,[1],-0.29 (inactive)
same,Z-AUC,[1]; [4],-0.177
same,Z-AUC,[1]; measured here: PEO4 Z-AUC,-0.471
same,z-score,[2]; [5],0.139
same,z-score,[2]; [6],0.261
same,z-score,[2]; [7],-0.242
C[C@H](NC(=O)Cc1cc(F)cc(F)c1)C(=O)N[C@@H]1C(=O)N(C)c2ccccc2-c2ccccc21,Z-AUC,[1],-0.379 (inactive)
same,Z-AUC,[1]; [4],-0.57
same,Z-AUC,[1]; measured here: PEO4 Z-AUC,-0.563
OC(CCN1CCCCC1)(c1ccccc1)C1CC2C=CC1C2 (configuration not stated),Z-AUC,[1],-0.614 (inactive)
same,Z-AUC,[1]; [4],-0.36
same,Z-AUC,[1]; measured here: PEO4 Z-AUC,-0.607
same,z-score,[2]; [5],0.676
same,z-score,[2]; [6],0.56
same,z-score,[2]; [7],0.997
COc1ccc(-c2ccc3c(N4CCOCC4)nc(N4C[C@@H](C)O[C@@H](C)C4)nc3n2)cc1CO,Z-AUC,[1],1.56 (inactive)
same,Z-AUC,[1]; [4],1.12
same,Z-AUC,[1]; measured here: PEO4 Z-AUC,1.19
O=C(C1CC1)N1CC[C@@H](Cn2c(-c3ccc(-c4ccc5occc5c4)cc3)nc3cnccc32)C1,Z-AUC,[1],0.419 (inactive)
same,Z-AUC,[1]; [4],0.824
same,Z-AUC,[1]; measured here: PEO4 Z-AUC,0.902
same,z-score,[2]; [5],0.57
same,z-score,[2]; [6],0.377
same,z-score,[2]; [7],0.609
O=C1CCc2cc(OCCCCc3nnnn3C3CCCCC3)ccc2N1,Z-AUC,[1],-1.35 (inactive)
same,Z-AUC,[1]; [4],-0.972
same,Z-AUC,[1]; measured here: PEO4 Z-AUC,-0.778
same,z-score,[2]; [5],0.489
same,z-score,[2]; [6],0.136
same,z-score,[2]; [7],0.331
same,Potency,3D7,inactive
same,Potency,7G8,inactive
same,Potency,ATS95,inactive
COc1cc2nccc(Oc3ccc(NC(=O)NC4CC4)c(Cl)c3)c2cc1C(N)=O,Z-AUC,[1],-1.2 (inactive)
same,Z-AUC,[1]; [4],0.621
same,Z-AUC,[1]; measured here: PEO4 Z-AUC,0.0753
Cc1cccc(-c2[nH]c(C(C)(C)C)nc2-c2ccc3nccnc3c2)n1,Z-AUC,[1],0.914 (inactive)
same,Z-AUC,[1]; [4],0.697
same,Z-AUC,[1]; measured here: PEO4 Z-AUC,0.424
Cc1c(C)c2c(c(C)c1O)CCC(C)(COc1ccc(CC3SC(=O)NC3=O)cc1)O2 (configuration not stated),Z-AUC,[1],0.635 (inactive)
same,Z-AUC,[1]; [4],0.564
same,Z-AUC,[1]; measured here: PEO4 Z-AUC,0.844
same,z-score,[2]; [5],0.729
same,z-score,[2]; [6],0.103
same,z-score,[2]; [7],-0.301
same,"activity, negative = inhibition",[3]; [8],-7.46% (inactive)
same,Potency,3D7,inactive
same,Potency,7G8,10 µM (active)
same,Potency,ATS95,inactive
same,Potency,C2A,inactive
O=C1CCC(N2C(=O)c3ccccc3C2=O)C(=O)N1 (configuration not stated),Z-AUC,[1],0.908 (inactive)
same,Z-AUC,[1]; [4],0.614
same,Z-AUC,[1]; measured here: PEO4 Z-AUC,0.388
same,z-score,[2]; [5],0.392
same,z-score,[2]; [6],-0.79
same,z-score,[2]; [7],0.456
same,"activity, negative = inhibition",[3]; [8],3.13% (inactive)
same,Potency,3D7,inactive
same,Potency,7G8,inactive
same,Potency,AA1029,inactive
same,Potency,AS120,inactive
same,Potency,ATS189,inactive
same,Potency,ATS95,inactive
same,Potency,C2A,inactive
O=C(O)[C@@H](c1ccc(OCc2ccc3ccccc3n2)cc1)C1CCCC1,Z-AUC,[1],1.02 (inactive)
same,Z-AUC,[1]; [4],0.403
same,Z-AUC,[1]; measured here: PEO4 Z-AUC,0.552
same,z-score,[2]; [5],0.431
same,z-score,[2]; [6],0.636
same,z-score,[2]; [7],0.202
CN(C)c1ccc(Nc2nc(N)n(C(=O)c3c(F)cccc3F)n2)cc1,Z-AUC,[1],0.994 (inactive)
same,Z-AUC,[1]; [4],0.58
same,Z-AUC,[1]; measured here: PEO4 Z-AUC,0.398
